Rows were chosen to be rich in hits. Some 10% of all compounds tested hit in one or more screens of this group.
BAZ2B block = blocks human BAZ2B. Potency, µM (titrated, usually from 114 µM), for inactives: at the top dose activity change, negative = inhibition, actives largely listed as inhibitors. hit rate 4.4% among 360,000. AlphaScreen BAZ2B-H3K14Ac peptide displacement; also: potency is read from the fitted curve at half-maximal effect; % is scaled to controls: 0 for no effect and ±100 for the full control effect; nearly all actives have a fitted effect of over 60% in size
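BAZ2B (50 nM) with biotin-H3(5-23)K14Ac peptide (50 nM) in PBS pH 7.4, 0.01% Tween-20, preformed 30 min, then compound 30 min at room temperature; top concentration 110uM. AlphaScreen streptavidin donor/nickel chelate acceptor beads (10 ug/mL final), 20 min dark, signal read.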
CtBP-E1A inh = blocks the CtBP interaction with E1A | AlphaScreen GST-E1A/His-CtBP binding, 1536-well; active compounds read low | activity change, % (test concentration not listed) | hit rate 0.49% among 340,000 | AID 651724; in the data active = activity change below about -65%; inconclusive = mostly about -30% to -63%; also: % is scaled to controls: 0 for no effect and ±100 for the full control effect
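Homogeneous bead-based format: GST-tagged E1A captured on glutathione donor beads, His-tagged CtBP on nickel acceptor beads; compounds precede bead addition by 2 h at 37 °C.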
Six1-Eya2 inh = Six1/Eya2 interaction inhibition. AlphaScreen GST-Six1/His-Eya2 binding, biochemical; active compounds read low. hit rate 0.56% among 360,000. Q15475+O00167. activity change, % (no concentration beside the values); in the data active = activity change below about -65%; inconclusive = mostly about -30% to -63%; also: % is scaled to controls: 0 for no effect and ±100 for the full control effect
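Homogeneous AlphaScreen proximity assay pairing GST-Six1 with His-tagged Eya2 (added as 5X mix: 250 nM and 500 nM) in 50 mM Tris pH 8.0, 300 mM NaCl, 1 mM TCEP. Glutathione donor and nickel acceptor beads; 1 h, 37 °C, dark.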
G9a block = inhibitors of human histone lysine methyltransferase G9a. AID 504332. G9a H3K9 monomethylation, AlphaScreen, 2 h. Potency, µM (series often up to 102 µM), for the others: at the highest dose activity, negative = inhibition, most hits filed as inhibitors. hit rate 8.8% among 350,000. Q96KQ7; also: potency is read from the fitted curve at half-maximal effect; % is scaled to controls: 0 for no effect and ±100 for the full control effect; nearly all actives have a fitted effect of over 75% in size
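Readings reflect AlphaScreen signal from monomethyl-H3K9 antibody detection. HMT at 20 nM; substrate b-H3K9 500 nM; cofactor SAM 20 uM; 2 h RT reaction; compounds tested as titrations in qHTS with 15 min preincubation.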
HP1b chromo inh = inhibitors of HP1-beta chromodomain binding to methylated histone tails; P83916; AlphaScreen HP1-beta / biotin-H3K9me3 peptide binding; Potency, µM (series often up to 114 µM), inactives show at the top dose activity change, negative = inhibition, hits mostly inhibitors; hit rate 0.56% among 390,000; also: potency is read from the fitted curve at half-maximal effect; nearly all actives have a fitted effect of over 70% in size
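Compound inhibition of the preformed complex between 50 nM HP1-beta and 50 nM biotinylated H3K9me3 peptide was read by AlphaScreen. Buffer was PBS pH 7.4 with 0.01% Tween-20. Incubations ran 30 min at room temperature, with 10 ug/mL donor/acceptor beads.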
JMJD2A Tudor = JMJD2A Tudor domain (human) inhibition | O75164 | Potency, µM (doses to about 114 µM), for the others: at the top dose activity change, negative = inhibition, most hits filed as inhibitors | hit rate 4.4% among 390,000 | AlphaScreen JMJD2A-Tudor / H3K4me3 peptide binding; also: potency is read from the fitted curve at half-maximal effect; % is scaled to controls: 0 for no effect and ±100 for the full control effect; nearly all actives have a fitted effect of over 50% in size
Numbers without * were called inactive; ! = a repeat was not active; [ ] = another dose, or the depositor's remark. Unless noted, calls follow the shape of the dose curve; as a rule, active = well fitted inhibition curve with a large enough effect; inconclusive = small, poorly fitted or top-dose-only effect; inactive = no such curve, though single readings can be large or run the other way.

N[C@@H](CSCCCO)C(=O)O was read as G9a block 4.7%[59 µM].
For CCOC(=O)C(=NC(C)(C)C)NNc1cc(Cl)ccc1Cl the results were BAZ2B block inconclusive, CtBP-E1A inh -22.8, Six1-Eya2 inh -23.2, G9a block 17.8µM*, HP1b chromo inh -2.0% and JMJD2A Tudor inconclusive.
For CN(C)c1ccc(/C=N/NC(=O)c2ccccc2)cc1 the results were BAZ2B block -29.5%, CtBP-E1A inh 1.3, Six1-Eya2 inh 4.9, G9a block -40.8%, HP1b chromo inh 27.7% and JMJD2A Tudor -17.4%.
`COCCCN1C(=O)C(=O)/C(=C(/O)c2ccccc2)C1c1ccc(N(C)C)cc1` (centres undefined) gave BAZ2B block inconclusive, CtBP-E1A inh 6.5, Six1-Eya2 inh 1.0, G9a block 44.7µM*, HP1b chromo inh 7.2% and JMJD2A Tudor inconclusive.
Screening CCn1c2ccc(C)cc2c2nc3cc(C(=O)O)ccc3nc21 returned BAZ2B block 10.2%, CtBP-E1A inh -65.5*, Six1-Eya2 inh -69.0*, G9a block -14.7%[59 µM], HP1b chromo inh 29.9% and JMJD2A Tudor -11.6%.
`O=C(Cn1cnc2onc(-c3ccc(F)cc3)c2c1=O)N1CCN(c2ccccc2F)CC1` gave BAZ2B block 1.8%[57.1 µM], G9a block -3.9%[59 µM], HP1b chromo inh 21.4% and JMJD2A Tudor -15.9%.
Screening Cc1cc(C(=O)Nc2ccccc2N2CCOCC2)c(C)o1 returned BAZ2B block 0.2%, CtBP-E1A inh -0.4, Six1-Eya2 inh -5.6, G9a block 56.2µM*, HP1b chromo inh 8.7% and JMJD2A Tudor -8.3%.
Screening CCn1c(CSc2nccn2C)nc2cc(C(=O)O)ccc21 returned BAZ2B block 50.1µM*, CtBP-E1A inh -3.7, Six1-Eya2 inh -3.6, G9a block -38.5%[12.7 µM], HP1b chromo inh 20.2% and JMJD2A Tudor 31.6µM*.
For CCn1c(N2CCN(CC(=O)c3c[nH]c4ccccc34)CC2)nc2c1c(=O)[nH]c(=O)n2C the results were BAZ2B block 17.5%, CtBP-E1A inh -4.2, Six1-Eya2 inh -4.4, G9a block 39.8µM*, HP1b chromo inh 37.9% and JMJD2A Tudor -8.9%.
Screening Cc1cccc(Cn2cc3c(=O)n(CC(=O)Nc4cccc(C)c4C)nc-3c3cc(F)ccc32)c1 returned BAZ2B block -3.8%, G9a block -3.7%[59 µM], HP1b chromo inh 24.2% and JMJD2A Tudor -11.0%.
`COC(=O)c1sc(=S)n(-c2ccccc2OC)c1N` gave BAZ2B block -5.6%, CtBP-E1A inh 0.1, Six1-Eya2 inh 0.2, G9a block 35.5µM*, HP1b chromo inh 15.5% and JMJD2A Tudor 43.7%.
For COc1ccc2nc(NC(=O)c3cc(=O)c4cc(C)c(C)cc4o3)sc2c1 the results were BAZ2B block -4.2%, G9a block -5.0%[59 µM], HP1b chromo inh 5.8% and JMJD2A Tudor -14.9%.
Screening c1ccc(C[C@H]2CN=C(Nc3ccccc3)N2CC2CCCC2)cc1 returned CtBP-E1A inh -26.1 and Six1-Eya2 inh 13.2.
For O=C(O)c1cccc(NC2=C(Cl)C(=O)c3ccccc3C2=O)c1 the results were BAZ2B block 44.7µM*, CtBP-E1A inh -22.1, Six1-Eya2 inh -16.1, G9a block 7.08µM*, HP1b chromo inh inconclusive and JMJD2A Tudor 56.2µM*.
CSc1ccc2c(c1)N(CCC1CCCCN1C)c1ccccc1S2 (centres undefined) was read as BAZ2B block 31.6µM*, CtBP-E1A inh inconclusive, Six1-Eya2 inh inconclusive, G9a block 17.8µM*!, HP1b chromo inh inconclusive and JMJD2A Tudor 50.1µM*.
Screening Clc1cc2cccnc2c2ncccc12 returned BAZ2B block 3.55µM*, CtBP-E1A inh -96.0*, Six1-Eya2 inh -67.2*, G9a block inconclusive, HP1b chromo inh 22.0% and JMJD2A Tudor -6.5%.
For CSc1nsc(/C=C/Nc2ccc(Cl)cc2)c1C#N the results were BAZ2B block inconclusive, CtBP-E1A inh 7.5, Six1-Eya2 inh -0.9, G9a block -17.7%[12.7 µM], HP1b chromo inh 11.4% and JMJD2A Tudor -29.0%.
Cc1ccccc1N(CC(=O)N/N=C/c1ccccc1Cl)C(=O)c1ccccc1 was read as BAZ2B block 9.8%, CtBP-E1A inh -9.7, Six1-Eya2 inh 6.0, G9a block inconclusive, HP1b chromo inh 33.9% and JMJD2A Tudor -5.7%.
For O=C(CSc1ccc(-c2ccco2)nn1)Nc1ccccc1F the results were BAZ2B block -16.2%, CtBP-E1A inh -4.3, Six1-Eya2 inh 0.4, G9a block 39.8µM*, HP1b chromo inh 26.8% and JMJD2A Tudor -4.6%.
COc1ccc(OC)c(NC(=O)CCNS(=O)(=O)c2cccc3nonc23)c1 was read as BAZ2B block -3.7%, CtBP-E1A inh -1.6, Six1-Eya2 inh -1.6, G9a block inconclusive, HP1b chromo inh 9.8% and JMJD2A Tudor 4.9%.
Screening COc1ccccc1C(=O)N1CCC(N2CCN(c3ccccc3OC)CC2)CC1 returned BAZ2B block 50.1µM*, CtBP-E1A inh 3.3, Six1-Eya2 inh 8.3, G9a block 7.94µM*, HP1b chromo inh inconclusive and JMJD2A Tudor 17.8µM*.
O=C(c1cccn2c(=O)c3cc(Cl)ccc3nc12)N1CCN(c2ccccc2F)CC1 was read as BAZ2B block 5.4%, G9a block 15.0%[59 µM], HP1b chromo inh 49.7% and JMJD2A Tudor 3.3%.
Cc1nnc(SCC(=O)N(CC(C)C)C2CCS(=O)(=O)C2)s1 (centres undefined) was read as BAZ2B block 7.1%, CtBP-E1A inh -2.0, Six1-Eya2 inh 7.5, G9a block inconclusive, HP1b chromo inh 25.2% and JMJD2A Tudor -5.3%.
Screening Cc1ccc(C)c(Cn2c(=O)cc(C)c3c(C)nn(-c4cccc(F)c4)c32)c1 returned BAZ2B block -20.3%, G9a block 7.3%[59 µM], HP1b chromo inh 5.7% and JMJD2A Tudor 2.0%.
`O=C(N[C@@H](Cc1ccccc1)C(=O)CCl)OCc1ccccc1` gave BAZ2B block 4.1%, CtBP-E1A inh -15.5, Six1-Eya2 inh 6.9, G9a block 15µM*, HP1b chromo inh 54.8% and JMJD2A Tudor -9.0%.
For Cc1sc2nc(SCC(=O)NCCO)n(C)c(=O)c2c1C the results were BAZ2B block 5.5%, CtBP-E1A inh -1.3, Six1-Eya2 inh -2.7, G9a block -4.8%[59 µM], HP1b chromo inh 31.0% and JMJD2A Tudor -3.7%.
For CCCn1c(=S)[nH]c2cc(C(=O)NCC3CCCO3)ccc2c1=O (centres undefined) the results were BAZ2B block -7.6%, CtBP-E1A inh 5.8, Six1-Eya2 inh 0.1, G9a block 10µM*, HP1b chromo inh 50.9% and JMJD2A Tudor -1.4%.
